From the supplement of paper PMC9801561
± gives the standard deviation of the averaged measurements.

Each compound was assayed on Escherichia coli Nissle 1917 (assay: area under OmniLog respiration curve over 48 h (OmniLog units x h); higher = more growth / nutrient utilisation; extreme values may be limits of the assay). Settings: nutrient role: C-Source, carboxylic acid; incubation: 48 h, 37 °C.
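For DuctApe activity index of respiration/growth curve (0 no growth to 9 maximum) in this document: biolog PM4 phosphorus and sulfur plates, tetrazolium violet dye reduction read in the OmniLog every 15 min, kinetic curves scored by DuctApe, each plate run in triplicate.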

Compound	area under OmniLog respiration curve
C[C@H](O)C(=O)O [L-Lactic acid]	7880 ± 510
O=C(O)[C@@H](O)[C@H](O)C(=O)O [D-Tartaric acid]	8.46 ± 6.5
O=C(O)CC(O)(CC(=O)O)C(=O)O [Citric acid]	31.1 ± 32
O=C(CO)[C@@H](O)[C@H](O)[C@@H](O)C(=O)O [5-Keto-D-Gluconic acid]	118 ± 140
N[C@@H](C(=O)O)[C@@H](O)[C@H](O)[C@H](O)CO [D-Glucosaminic acid]	1010 ± 670
O=C1O[C@H](CO)[C@@H](O)[C@H]1O [D-Ribono-1,4-Lactone]	4.72
NC(=O)CCC(=O)O [Succinamic acid]	9.14 ± 6
C/C(=C/C(=O)O)C(=O)O [Citraconic acid]	4.72
O=C(O)/C=C/C(=O)O [Fumaric acid]	8610 ± 570

Same assay, conditions: nutrient role: sole nitrogen source (pyruvate carbon); incubation: 48 h, 37 °C

Compound	area under OmniLog respiration curve
OC[C@H]1O[C@@H](n2cnc3c(O)nc(O)nc32)[C@H](O)[C@@H]1O [Xanthosine]	2070 ± 1300
Oc1nc(O)c2nc(O)[nH]c2n1 [Uric acid]	986 ± 490
NC(=O)NC1NC(=O)NC1=O (stereo not given) [Allantoin]	500 ± 670
O=C1NC(=O)C(=O)N1 [Parabanic acid]	556 ± 610

Same assay, conditions: nutrient role: sole phosphorus source (pyruvate carbon); incubation: 48 h, 37 °C

Compound	area under OmniLog respiration curve
N[C@@H](COP(=O)(O)O)C(=O)O [O-Phospho-L-Serine]	8970 ± 510
O=P(O)(O)O [Phosphate]	9750 ± 430
Nc1ncnc2c1ncn2[C@@H]1O[C@H](CO)[C@@H](O)[C@H]1OP(=O)(O)O [Adenosine 2`-Monophosphate]	9880 ± 610
Nc1ccn([C@@H]2O[C@H](CO)[C@@H](OP(=O)(O)O)[C@H]2O)c(=O)n1 [Cytidine 3`-Monophosphate]	4.72
NC(=O)OP(=O)(O)O [Carbamyl Phosphate]	9480 ± 480
N[C@H](COP(=O)(O)O)C(=O)O [O-Phospho-D-Serine]	9260 ± 670
NCCOP(=O)(O)O [O-Phosphoryl-Ethanolamine]	8740 ± 290
N[C@@H](Cc1ccc(OP(=O)(O)O)cc1)C(=O)O [O-Phospho-L-Tyrosine]	8920 ± 320

Same assay, conditions: nutrient role: sole sulfur source (pyruvate carbon); incubation: 48 h, 37 °C

Compound	area under OmniLog respiration curve
N[C@H](CS)C(=O)O [D-Cysteine]	7100 ± 110
CSCCC(NC(C)=O)C(=O)O (racemic) [N-Acetyl-D,L-Methionine]	5080 ± 220
NC(N)=S [Thiourea]	4830 ± 410
C[C@H](CCC(=O)NCCS(=O)(=O)O)[C@H]1CC[C@H]2[C@@H]3[C@H](O)C[C@@H]4C[C@H](O)CC[C@]4(C)[C@H]3C[C@H](O)[C@]12C [Taurocholic acid]	2500 ± 890
N[C@@H](CS(=O)(=O)O)C(=O)O [L-Cysteic acid]	5920 ± 240
NCCS(=O)O [Hypotaurine]	7620 ± 90
N[C@@H](CSCSC[C@H](N)C(=O)O)C(=O)O [L-Djenkolic acid]	7730 ± 190

Each compound was assayed on Escherichia coli Nissle 1917 (assay: DuctApe activity index of respiration/growth curve (0 no growth to 9 maximum) (index 0-9); higher = more growth / nutrient utilisation, active = 3 or more; extreme values may be limits of the assay). Settings: nutrient role: C-Source, alcohol; incubation: 48 h, 37 °C.

Compound	DuctApe activity index
CC(=O)C(C)=O [2,3-Butanedione]	0 (inactive)
CC(O)C(C)O (stereo not given) [2,3-Butanediol]	0 (inactive)
O=C(CO)CO [Dihydroxyacetone]	7 (active)

Same assay, conditions: nutrient role: C-Source, carbohydrate; incubation: 48 h, 37 °C

Compound	DuctApe activity index
OC[C@@]12OC[C@@H](O1)[C@@H](O)[C@@H](O)[C@@H]2O [Sedoheptulosan]	1.33 (inactive)
O=P(O)(O)OC[C@H]1OC(O)(CO)[C@@H](O)[C@@H]1O (stereo partly drawn) [D-Fructose-6-Phosphate]	9 (active)
OC[C@@H](O)[C@H](O)[C@H](O)[C@@H](O)CO [Dulcitol]	6 (active)
CO[C@@H]1O[C@H](CO)[C@H](O)[C@H](O)[C@H]1O [b-Methyl-D-Galactoside]	7 (active)
OC[C@@H]1OC(O)[C@@H](O)[C@H](O)[C@H]1O (stereo partly drawn) [L-Glucose]	0 (inactive)
OC[C@H]1O[C@H](OC[C@H]2O[C@H](O[C@]3(CO)O[C@H](CO)[C@@H](O)[C@@H]3O)[C@H](O)[C@@H](O)[C@@H]2O)[C@H](O)[C@@H](O)[C@H]1O [D-Raffinose]	7 (active)

Same assay, conditions: nutrient role: C-Source, carboxylic acid; incubation: 48 h, 37 °C

Compound	DuctApe activity index
C[C@H](O)C(=O)O [L-Lactic acid]	8 (active)
O=C(O)[C@@H](O)[C@H](O)C(=O)O [D-Tartaric acid]	0 (inactive)
O=C(O)CC(O)(CC(=O)O)C(=O)O [Citric acid]	0 (inactive)
O=C(CO)[C@@H](O)[C@H](O)[C@@H](O)C(=O)O [5-Keto-D-Gluconic acid]	0 (inactive)
N[C@@H](C(=O)O)[C@@H](O)[C@H](O)[C@H](O)CO [D-Glucosaminic acid]	2 (inactive)
O=C1O[C@H](CO)[C@@H](O)[C@H]1O [D-Ribono-1,4-Lactone]	0 (inactive)
NC(=O)CCC(=O)O [Succinamic acid]	0 (inactive)
C/C(=C/C(=O)O)C(=O)O [Citraconic acid]	0 (inactive)
O=C(O)/C=C/C(=O)O [Fumaric acid]	8.33 (active)

Same assay, conditions: nutrient role: sole nitrogen source (pyruvate carbon); incubation: 48 h, 37 °C

Compound	DuctApe activity index
OC[C@H]1O[C@@H](n2cnc3c(O)nc(O)nc32)[C@H](O)[C@@H]1O [Xanthosine]	4 (active)
Oc1nc(O)c2nc(O)[nH]c2n1 [Uric acid]	2.33 (inactive)
NC(=O)NC1NC(=O)NC1=O (stereo not given) [Allantoin]	1.67 (inactive)
O=C1NC(=O)C(=O)N1 [Parabanic acid]	1.33 (inactive)
